Data published in PubChem BioAssay AID449739 (Vanderbilt High Throughput Screening Facility, 2010).
About 4,200 (4.2%) of roughly 100,000 compounds were called active.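 How the source made its calls: active means single-dose well whose peak fluorescence ratio is a statistical outlier from its plate by either plate-standardised score or position-corrected B-score; inactive means the rest.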 Only a selection was taken, and actives are over-represented in it overall.

What follows are molecules tested against Voltage-dependent T-type calcium channel subunit alpha-1H (Homo sapiens) (UniProt O95180) (assay: Cav3.2 calcium influx blockers – cell-based, Fluo-4 calcium fluorescence, FDSS, MLSMR library, primary screen (AID 449739)). Conditions: Cav3.2-expressing cells, at 10 µM, stronger effect = lower value.
Sequence of Voltage-dependent T-type calcium channel subunit alpha-1H (Homo sapiens) (O95180 whole entry, looked up): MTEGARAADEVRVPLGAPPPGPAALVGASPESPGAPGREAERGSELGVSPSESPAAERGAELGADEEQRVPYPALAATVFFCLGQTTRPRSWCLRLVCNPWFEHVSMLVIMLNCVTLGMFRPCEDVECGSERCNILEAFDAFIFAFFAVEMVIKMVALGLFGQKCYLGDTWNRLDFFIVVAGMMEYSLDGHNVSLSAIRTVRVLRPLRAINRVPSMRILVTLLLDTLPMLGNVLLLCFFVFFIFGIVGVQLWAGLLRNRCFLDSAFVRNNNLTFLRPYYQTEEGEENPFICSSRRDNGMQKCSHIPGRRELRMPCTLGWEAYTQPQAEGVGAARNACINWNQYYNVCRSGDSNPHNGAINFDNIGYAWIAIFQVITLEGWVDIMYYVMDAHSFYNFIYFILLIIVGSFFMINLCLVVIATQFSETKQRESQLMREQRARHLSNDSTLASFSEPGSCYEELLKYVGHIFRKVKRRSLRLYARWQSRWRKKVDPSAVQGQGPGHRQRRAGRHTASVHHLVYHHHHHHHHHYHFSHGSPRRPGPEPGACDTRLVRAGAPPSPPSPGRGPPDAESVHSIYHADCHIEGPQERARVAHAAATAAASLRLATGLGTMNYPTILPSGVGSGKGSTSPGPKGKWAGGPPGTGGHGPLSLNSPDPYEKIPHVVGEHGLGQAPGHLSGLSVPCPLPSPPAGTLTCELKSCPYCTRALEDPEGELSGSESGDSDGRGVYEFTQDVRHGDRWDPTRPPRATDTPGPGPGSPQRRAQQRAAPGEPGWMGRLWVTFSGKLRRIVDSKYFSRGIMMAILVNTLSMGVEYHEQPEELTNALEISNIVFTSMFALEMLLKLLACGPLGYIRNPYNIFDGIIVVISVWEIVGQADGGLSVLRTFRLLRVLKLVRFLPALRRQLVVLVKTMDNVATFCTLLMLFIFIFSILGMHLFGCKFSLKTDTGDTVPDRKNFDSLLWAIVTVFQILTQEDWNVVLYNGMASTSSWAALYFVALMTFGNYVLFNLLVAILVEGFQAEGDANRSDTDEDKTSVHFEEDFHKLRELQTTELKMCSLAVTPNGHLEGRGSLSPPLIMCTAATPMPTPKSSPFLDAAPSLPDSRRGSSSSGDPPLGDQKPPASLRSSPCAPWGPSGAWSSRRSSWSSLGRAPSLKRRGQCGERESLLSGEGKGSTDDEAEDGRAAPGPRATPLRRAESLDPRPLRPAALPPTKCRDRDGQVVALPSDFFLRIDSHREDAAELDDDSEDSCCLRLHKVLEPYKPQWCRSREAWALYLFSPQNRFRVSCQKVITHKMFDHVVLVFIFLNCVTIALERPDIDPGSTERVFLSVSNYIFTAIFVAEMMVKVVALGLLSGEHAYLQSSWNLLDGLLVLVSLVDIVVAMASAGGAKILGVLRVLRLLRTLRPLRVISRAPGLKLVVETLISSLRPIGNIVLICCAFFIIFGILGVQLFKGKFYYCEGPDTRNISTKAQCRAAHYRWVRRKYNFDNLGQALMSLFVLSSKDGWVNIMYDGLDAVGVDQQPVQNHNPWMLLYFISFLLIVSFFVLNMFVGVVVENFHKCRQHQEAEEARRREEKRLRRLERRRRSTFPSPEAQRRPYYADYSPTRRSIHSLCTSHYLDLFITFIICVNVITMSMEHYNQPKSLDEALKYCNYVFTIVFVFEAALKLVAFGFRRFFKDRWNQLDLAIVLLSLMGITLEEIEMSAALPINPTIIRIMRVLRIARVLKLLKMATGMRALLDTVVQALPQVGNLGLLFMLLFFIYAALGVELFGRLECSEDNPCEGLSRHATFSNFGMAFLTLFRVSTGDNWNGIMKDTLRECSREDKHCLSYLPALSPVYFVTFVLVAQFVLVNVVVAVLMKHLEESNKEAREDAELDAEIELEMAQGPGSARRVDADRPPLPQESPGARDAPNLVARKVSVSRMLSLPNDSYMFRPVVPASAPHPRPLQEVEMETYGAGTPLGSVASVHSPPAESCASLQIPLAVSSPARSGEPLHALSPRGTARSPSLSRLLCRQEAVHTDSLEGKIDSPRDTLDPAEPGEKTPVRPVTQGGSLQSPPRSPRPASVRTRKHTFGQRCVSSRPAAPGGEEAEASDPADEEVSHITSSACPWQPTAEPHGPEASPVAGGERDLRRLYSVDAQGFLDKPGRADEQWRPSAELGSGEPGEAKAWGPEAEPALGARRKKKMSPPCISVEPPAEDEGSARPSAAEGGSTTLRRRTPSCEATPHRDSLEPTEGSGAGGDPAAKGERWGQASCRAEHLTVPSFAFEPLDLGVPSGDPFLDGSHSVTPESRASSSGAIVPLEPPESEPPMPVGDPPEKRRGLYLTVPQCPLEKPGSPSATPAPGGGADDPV

SMILES	B-score
COc1ccc(C(C(O)C(=O)c2c[nH]c3ccccc23)N2CCN(c3ccccc3)CC2)cc1 (stereo unspecified)	-6.38 (active)
COc1ccc(C2/C=C\CN(CC(C)C)CC(=O)N2Cc2ccc(F)cc2)cc1 (stereo unspecified)	-0.399 (inactive)
COc1ccc(NC(=O)CC2COc3ccccc3O2)c(OC)c1 (stereo unspecified)	-0.874 (inactive)
CCCCN=C1N/C(=C\c2ccco2)C(=O)N1c1ccccc1	0.203 (inactive)
CC1C/C(=N/NC(=O)c2cccs2)CC(C)(C)C1 (stereo unspecified)	0.092 (inactive)
CC(C)NC(=O)C(=O)NCCCOC(C)C	0.568 (inactive)
Cc1ccc(SCC2=NNC(=O)C2)cc1	-0.242 (inactive)
O=c1[nH]n(-c2cccc(Cl)c2)c2ncccc12	0.173 (inactive)
CSc1cccc(NC(=O)CSc2ccccc2)c1	-6.09 (active)
NC(N)=NCCCc1cn(CC(=O)N2CCNCC2)nn1	0.0996 (inactive)
N#Cc1c(NC(=O)CSc2nc3ccccc3c(=O)n2Cc2ccco2)sc2c1CCCC2	-5.99 (active)
CCO[C@@H]1OC(C(=O)NC2CC2)=C[C@H](C)[C@H]1CCCO	0.361 (inactive)
Cc1cc2ncn(CCCCOc3ccccc3)c2cc1C	-4.34 (active)
CCOC(=O)c1ccc(N2C(=O)CC(N3CC(C)OC(C)C3)C2=O)cc1 (stereo unspecified)	0.246 (inactive)
O=c1[nH]snc1-c1c(Cl)cccc1Cl	0.688 (inactive)
Cc1onc(-c2ccccc2Cl)c1C(=O)NCCn1ccc2ccccc21	-3.91 (active)
CC1=CC(C)(C)N(C(=O)CSc2nccn2C)c2cc(C)ccc21	-0.49 (inactive)
O=C(COc1ccc2c(C(F)(F)F)cc(=O)oc2c1)Nc1ccc2c(c1)OCCO2	-0.232 (inactive)
Cc1ccccc1NC(=S)Nc1cccc([N+](=O)[O-])c1	-0.107 (inactive)

SMILES	B-score
Cc1cnc(NC(=O)CSc2nnc(-c3ccccc3)n2Cc2ccccc2)s1	-2.37 (inactive)
N/C(=N\OC(=O)CCC1CCCCC1)c1ccccn1	0.693 (inactive)
O=C(Nc1ccc(Oc2ccccc2)cc1)c1ccco1	-0.246 (inactive)
CCC(CC)C(=O)N1CC(=O)Nc2ccc(Br)cc2C1c1ccccc1 (stereo unspecified)	-4.79 (active)
N#Cc1nc(Cc2cccc3ccccc23)oc1NCc1ccc2c(c1)OCO2	-7.29 (active)
O=C1N=C(N2CCCC2)S/C1=C\c1cccc(Br)c1	0.36 (inactive)
CCOc1ccc2[nH]c(=O)c(CN(Cc3nnnn3Cc3ccccc3)CC3CCCO3)cc2c1 (stereo unspecified)	-0.479 (inactive)
CCO[C@H]1OC(C(=O)Nc2ccccc2)=C[C@@H](C2CC2)[C@@H]1CCCO	0.964 (inactive)
CCCCCCn1c(CN2CCCC(C)C2)nc2c1c(=O)n(C)c(=O)n2C (stereo unspecified)	-3.75 (active)
CCOc1ccc(C(=O)Nc2cc(OC)ccc2OC)cc1	-0.483 (inactive)
Cc1ccccc1C(=O)N1CCC(C(=O)Nc2ccc(S(=O)(=O)N(C)C(C)C)cc2)CC1	0.159 (inactive)
CC(C)N(c1ccccc1)c1ncnc(NCCC(=O)O)c1[N+](=O)[O-]	0.156 (inactive)
O=C(NNS(=O)(=O)c1ccc(Cl)cc1)C1CCN(Cc2ccccc2)CC1	0.455 (inactive)
C/C=C(/C)C(=O)O[C@@H]1c2cc3c(c4c2[C@@]2(CO4)C(=O)C(OC)=C(OC)C=C2C[C@@H](C)[C@H]1C)OCO3	-0.0512 (inactive)
O=C(COC(=O)c1ccc2c(c1)OCCO2)NCc1ccccc1	-0.412 (inactive)
COC(=O)C(NC(=O)c1ccc(OC)cc1)(Nc1ncc(S(=O)(=O)c2ccc([N+](=O)[O-])cc2)s1)C(F)(F)F (stereo unspecified)	-8.97 (active)
Cc1ccccc1N/N=C/c1ccc(N2CCOCC2)cc1	0.0508 (inactive)
NC(=O)[C@H]1CC2(CC(c3cccc(NC(=O)[C@H]4CCC(=O)N4)c3)=NO2)CN1C(=O)c1ccccc1C(=O)c1ccccc1 (stereo partly specified)	-0.157 (inactive)
COc1ccc(C(=O)Nc2ccc(S(=O)(=O)NC(C)C)cc2)cc1	1.46 (inactive)

SMILES	B-score
COC(=O)CCCC1=CC2=CC(=O)C(C)(OC(=O)c3cccs3)C(=O)C2=CN1c1cccc(C#N)c1 (stereo unspecified)	0.181 (inactive)
C=CCOC(=O)C1=C[C@H](c2ccc(Br)cc2)C[C@H](OCCCCO)O1	-0.545 (inactive)
CN(C)CCNC(=O)Nc1cccc(Cl)c1Cl	0.258 (inactive)
CCC1(CC)Cc2ccccc2-c2nc3ccccc3c(=O)n21	-0.963 (inactive)
O=C(CCCN1C(=O)c2cccc3cccc(c23)C1=O)N1CCN(Cc2ccc3c(c2)OCO3)CC1	-2.86 (inactive)
Cc1cccc(NC(=O)C(C)N2C(=O)C3C4CC(C(Br)C4Br)C3C2=O)c1 (stereo unspecified)	-4.83 (active)
COc1ccc(OC)c(C(=O)c2ccc(C(=O)O)cc2)c1	-3.15 (inactive)
COc1cccc(N(CC(=O)NC2CCCC2)C(=O)Cn2nnc(-c3ccc(C)cc3)n2)c1	-4.56 (active)
C#CCOCCOCCOCCNc1nc(N2CCN(C(=O)C([C@@H](C)CC)n3cc(C(N)COC(=O)C(F)(F)F)nn3)CC2)nc(N2CCN(C(=O)[C@H](Cc3ccc(O)cc3)n3cc(C(N)[C@H](C)CC)nn3)CC2)n1 (stereo partly specified)	0.00651 (inactive)
O=S(=O)(NN=C1CCCCCCC1)c1ccc(Br)cc1	-1.71 (inactive)
C[C@@H]1CC[C@]2(O[C@@H](CCO)C[C@H](O)[C@H]2O)O1	0.111 (inactive)
CCCOc1ccc(N2C(=O)CC(N(CCc3ccc(S(N)(=O)=O)cc3)C(C)=O)C2=O)cc1 (stereo unspecified)	-0.148 (inactive)
COc1ccc(SCCN2CCN(CC(C)C)CCC2=O)cc1	0.677 (inactive)
Cc1ccc(NC(=O)c2nc[nH]c2C(=O)N[C@@H](CCCCNC(=O)OC(C)(C)C)C(=O)OC(C)(C)C)cc1	-0.574 (inactive)
NC(=O)CC[C@@H]1NC(=O)[C@@H]2CCCN2C(=O)c2cc([N+](=O)[O-])cc(F)c2NCCC[C@@H](C(N)=O)NC1=O	0.224 (inactive)
Cc1cccc(N(C(=O)Cc2cccs2)C(C(=O)NC2CCCC2)c2ccsc2)c1 (stereo unspecified)	-1.16 (inactive)
CC1CN(c2nc(-c3ccccc3)nnc2-c2ccccc2)CC(C)O1 (stereo unspecified)	-0.222 (inactive)
O=C(NC1CC1)C1=C[C@H](c2c[nH]c3ccccc23)C[C@H](OCc2ccc(CO)cc2)O1	-0.0426 (inactive)
